Data published in PubChem BioAssay AID504766 (The Scripps Research Institute Molecular Screening Center, 2011).
The campaign covered roughly 340,000 compounds. About 3,400 (1%) were called active. What follows is part of a selection rich in actives, with near analogues and random picks from the rest. Values without a mark were called inactive.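 How the source made its calls: active means inhibition above the mean over all tested compounds plus 3 SD (cut at about 4.2% in these data); inactive means the rest.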

molecular target: Nuclear receptor subfamily 0 group B member 1 (Homo sapiens) (UniProt P51843); assay: DAX1 (NR0B1) inhibitors, primary screen, cell-based, HEK293, Gal4-DAX1, luciferase luminescence (AID 504766); conditions: HEK293 Gal4-DAX1 luciferase reporter, at 6.75 µM, stronger effect = higher value;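 further: 0% = DAX1-transfected cells with DMSO and 100% = empty-vector control cells with DMSO; inhibition shows as a rise in luminescence from relieved DAX1 repression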
Sequence (P51843 207-470 limits assumed): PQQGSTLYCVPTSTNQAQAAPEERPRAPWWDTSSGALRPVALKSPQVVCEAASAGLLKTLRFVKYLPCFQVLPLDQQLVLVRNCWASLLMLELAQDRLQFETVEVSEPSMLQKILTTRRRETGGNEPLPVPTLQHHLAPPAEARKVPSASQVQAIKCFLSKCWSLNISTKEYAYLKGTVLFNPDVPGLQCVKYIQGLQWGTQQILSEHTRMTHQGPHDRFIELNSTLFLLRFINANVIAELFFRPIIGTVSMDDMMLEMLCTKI

| SMILES | inhibition |
| --- | --- |
| O=C(C[C@H]1C[C@@H]2c3cc(NC(=O)C4CCC4)ccc3O[C@@H]2[C@H](CO)O1)NC1CCCCC1 | 1.37% |
| C=CCOc1ccccc1CNn1c(C)n[nH]c1=S | 0.12% |
| Cn1c(CSCC(=O)Nc2ccccc2)nnc1SCc1ccccc1 | -0.77% |
| CCNc1nc(-c2cc3ccccc3o2)cs1 | 4.56% (active) |
| COc1ccc(-c2nnc(SC(=O)N3c4ccccc4Sc4ccccc43)o2)cc1 | -1.53% |
| CCn1c(CN2C(=O)CSc3ccccc32)n[nH]c1=S | 7.22% (active) |
| Cc1ccc(-c2ccc(/C=N/NC(=O)CN3CCOCC3)o2)cc1[N+](=O)[O-] | -1.47% |
| CC1(C)CC(=O)C=C(c2ccc(COC(=O)c3cc(F)cc(F)c3)cc2)C1=O | -0.88% |
| CC(=O)c1ccccc1NC(=O)COC(=O)C1COc2ccccc2O1 (stereo unspecified) | 0.71% |
| Cc1cc(C(F)(F)F)c(C#N)c(SCC(=O)NC2CC2)n1 | -0.39% |
| O=C(c1ccco1)N1CCN(Cc2cccc(C(F)(F)F)c2)CC1 | 4.58% (active) |
| CC12C(=O)N(n3cnnc3)C(=O)C1C1C=CC2C1 (stereo unspecified) | 5.77% (active) |
| Cc1ccc(Nc2nc(N)nc(CSc3nnc(C)s3)n2)cc1 | 4.29% (active) |
| N#CCCN1CCN(S(=O)(=O)c2ccc(S(=O)(=O)N3CCCC3)cc2)CC1 | 2.37% |
| CCCCCCN1C[C@H](O)[C@@H](n2cc(C3CC3)nn2)C[C@@H]1c1ccc(Cl)cc1 | -0.34% |
| Cc1ccc(S(=O)(=O)N2C[C@H]3C(=O)C[C@@H](c4cccc5ccccc45)N(S(=O)(=O)c4ccc(C)cc4)[C@H]3C[C@H]2c2ccc(Cl)cc2)cc1 | -0.08% |
| CC1CCCC(NC(=O)COC(=O)c2ccccc2C(=O)N(C)C2CCCCC2)C1C (stereo unspecified) | -0.71% |
| CCOC(OCC)c1ccc(/C=C\c2nccc(N)n2)cc1 | 4.34% (active) |
| CN(Cc1ccccc1)C(=O)c1cccc(C(=O)N(C)Cc2ccccc2)c1 | 0.91% |
| Cc1cc(N=Nc2ccc3ccccc3c2)ccc1O | 4.42% (active) |
| COC(=O)c1sc(SC)c(S(=O)(=O)C(C)C)c1N/N=C(\C#N)S(=O)(=O)c1ccccn1 | 4.53% (active) |
| CC(Sc1nnnn1C)C(=O)NC(=O)NC1CCCCC1 (stereo unspecified) | 4.23% (active) |
| COC(=O)c1sccc1NC(=O)c1csc2c1CCCC2 | 4.39% (active) |

| SMILES | inhibition |
| --- | --- |
| CCOc1cc(/C=N/NC(=O)c2ccncc2)cc(Br)c1O | -0.05% |
| O=C(NC1CCCC1)c1cc(-c2ccccc2)on1 | 5.49% (active) |
| COc1ccc(OC)c(/C=C/C(=O)OCC(=O)Nc2ccc3c(c2)OCCO3)c1 | 0.21% |
| O=C(c1ccncc1)N1CCN(S(=O)(=O)c2cccc([N+](=O)[O-])c2)CC1 | 0.88% |
| Clc1ccc(-c2cc(COc3ccccc3)no2)cc1Cl | 0.18% |
| Cc1cccc(C(=O)NC2CCN(CC(=O)Nc3cccc(Cl)c3)CC2)c1 | 0.29% |
| Cc1cccc(NC(=O)Nc2ccc3c(c2)OCO3)n1 | 3.3% |
| O=C1CC(c2ccccc2)CC(O)=C1C=NCCN1CCOCC1 (stereo unspecified) | -0.18% |
| O=C(Nc1cc(S(=O)(=O)N2CCOCC2)ccc1Cl)c1cc(=O)c2ccccc2o1 | -1.1% |
| CC(C)CC1C(=O)N(Cc2cn(Cc3ccco3)nn2)CCS(=O)(=O)N1Cc1ccc(-c2ccc(Cl)c(Cl)c2)cc1 (stereo unspecified) | -1.34% |
| C[C@H]1CN(c2ccc(Br)cc2)C(=O)[C@@H]1CC(=O)Nc1ccc(Br)cc1 | 0.61% |
| CCOc1cc(/C=N/NC(=O)c2c(C)nc3ccc(Cl)cn23)ccc1O | 0.71% |
| O=S(=O)(c1ccc2c(c1)OCCO2)N1CCc2ccccc21 | 0.28% |
| O=S(=O)(c1ccccc1)N1CCc2ccccc21 | 5.18% (active) |
| CC(=O)NC(Cc1c[nH]c2ccccc12)C(=O)O (stereo unspecified) | 9.87% (active) |
| FC(F)(F)c1cccc(Cc2noc(CN3CCC(N4CCCCC4)CC3)n2)c1 | 0.44% |
| CC(C)Sc1ncnc2c1cnn2-c1ccccc1 | 6.85% (active) |
| CC1C(=O)N(Cc2cn(Cc3ccco3)nn2)CCS(=O)(=O)N1Cc1ccc(-c2cccc(CO)c2)cc1 (stereo unspecified) | 0.37% |
| Cn1c2c(c(=O)n(C)c1=O)C(c1cccc(F)c1)C(C#N)=C(N)O2 (stereo unspecified) | 5.95% (active) |
| O=[N+]([O-])c1ccc2oc(-c3cccc(O)c3)nc2c1 | 0.69% |
| CC(OC(=O)c1cccnc1Cl)C(=O)NC1CCCCC1 (stereo unspecified) | 2.75% |
| CNC(=S)N1N=C(c2ccccc2)CC1c1ccc(Br)cc1 (stereo unspecified) | 1.07% |
| COc1ccc(C(=O)NNC(=O)c2cnccn2)cc1[N+](=O)[O-] | 1.76% |

| SMILES | inhibition |
| --- | --- |
| O[C@@H]1C[C@H](c2ccccc2)N(Cc2cccs2)C[C@H]1n1cc(C2CC2)nn1 | 1.9% |
| CC(C)CCOc1ccc(C(=O)Nc2cc(S(=O)(=O)N3CCOCC3)ccc2N2CCOCC2)cc1 | 1.57% |
| CCN(CC)CCNc1ccc(Cl)cc1[N+](=O)[O-] | 0.15% |
| CC(C)CC(=O)N/C(N)=N/c1nc2ccccc2s1 | 0.77% |
| COc1ccc(OC)c(NC(=O)C2CCCN2S(=O)(=O)c2ccc3c(c2)CC(C)N3C(C)=O)c1 (stereo unspecified) | 1.18% |
| COC(=O)C1=C(C)N(C)C(C)=C(C(=O)OC)C1c1cccc(Br)c1 | -0.19% |
| Cc1cc(C)n(-c2nc(O)cc(=O)[nH]2)n1 | 4.76% (active) |
| C[C@H]1CN([C@@H](C)CO)C(=O)CCCn2cc(nn2)CO[C@@H]1CN(C)S(=O)(=O)c1ccc(-c2ccccc2)cc1 | 0% |
| COc1ccc(CN2C(=O)C(CC(=O)NCc3cccc4ccccc34)CC(C(=O)N3CCOCC3)=C2C)cc1 (stereo unspecified) | 0.04% |
| COC(=O)C(Cc1c[nH]c2ccccc12)NC(=O)CCNC(=O)c1ccco1 (stereo unspecified) | 0.93% |
| Cc1nc2ccccc2nc1CC(O)(c1ccccc1)c1ccccc1 | 1.49% |
| CCOC(=O)C1CCN(C(=O)c2ccc3c(=O)n4nc(Nc5ccccc5CC)sc4nc3c2)CC1 | -2.28% |
| COc1ccc(C(=O)c2oc3ccc(Br)cc3c2NC(C)=O)cc1 | 0.74% |
| CCCOC(=O)c1[nH]c2c(c1C)C(=O)CC(c1cccs1)C2 (stereo unspecified) | 1.32% |
| C[C@@H]1CN([C@@H](C)CO)C(=O)c2cc(NS(C)(=O)=O)ccc2O[C@@H](C)CCCCO[C@H]1CN(C)C(=O)Nc1ccc2c(c1)OCO2 | 0.65% |
| CN1CCn2cnc(C(=O)NCC(=O)OC(C)(C)C)c2C1=O | 0.48% |
| CCOC(=O)c1c(C)[nH]c(C)c1C(=O)COC(=O)/C=C/c1cccc([N+](=O)[O-])c1 | 0.45% |
| COc1ccc(C(=O)NC2CC(C)(C)NC(C)(C)C2)cc1OC | 0.53% |
| Cc1cc2c(c(=O)n1C)C(C(C)C)C(C#N)=C(N)O2 (stereo unspecified) | -0.55% |
| Cc1ccc(NC(=O)CN(C)CC(=O)Nc2cccc(F)c2)cc1[N+](=O)[O-] | -3.16% |
| O=C(O)c1ccccc1Cc1ccc(F)c2ccccc12 | 1.12% |
| O=C(Nc1ccc(Sc2ccc(Br)cc2)cc1)c1ccco1 | -0.97% |
| O=C(NCC(F)(F)F)c1ccc(S(=O)(=O)NCCc2ccc3c(c2)OCCO3)cc1 | 1.37% |

| SMILES | inhibition |
| --- | --- |
| O=C(NCc1nnnn1-c1ccc(Cl)cc1)c1ccc([N+](=O)[O-])o1 | 0% |
| O=S(=O)(Nc1ccc(-n2cnnn2)cc1)c1ccc(Cl)cc1 | 0.55% |
| FC(F)(F)c1ccnc(Oc2ccc(C3=NCCS3)cc2)c1 | 6.14% (active) |
| CC1CCCCC12NC(=O)N(CC(=O)N1CCN(c3ccccc3)CC1)C2=O (stereo unspecified) | 1.67% |
| C[C@@H]1Cn2cnc(C(=O)Nc3ccc(CNC(=O)OC(C)(C)C)cc3)c2C(=O)N1 | -0.54% |
| CC(=O)c1ccc(S(=O)(=O)NCc2nnnn2-c2ccccc2)cc1 | 0.03% |
| CCOc1ccc2sc(NS(=O)(=O)c3ccc(N)cc3)nc2c1 | 2.57% |
| O=C(COC(=O)c1ccc(F)cc1)NCCCc1ccccc1 | 1.34% |
| COc1ccc2nc(SCc3ccccc3)nc(C)c2c1 | 4.59% (active) |
| CC1CN(C(=O)c2cccc(NS(=O)(=O)c3ccc(Br)cc3)c2)CC(C)O1 (stereo unspecified) | 0.52% |
| COc1ccc(-n2nc(C(=O)NCC(=O)N3CCN(c4ccccc4OC)CC3)c3ccccc3c2=O)c(OC)c1 | -1.07% |
| O=C(CCC(=O)N1CCN(S(=O)(=O)c2ccccc2)CC1)NC1CCCc2ccccc21 (stereo unspecified) | 0.76% |
| O=C(/C=C\c1ccc2c(c1)OCO2)NC1(C(=O)Nc2ccc3c(c2)OCCO3)CCCCC1 | -0.83% |
| COc1ccccc1N1CCN(C(=O)C(=O)N/N=C/c2ccccc2F)CC1 | -0.62% |
| CC1CN(C(=S)Nc2ccccc2F)CC(C)O1 (stereo unspecified) | -0.08% |
| COc1cc(NC(=O)CSc2nnc3ccc(-c4ccncc4)nn23)cc(OC)c1 | 0.29% |
| N#CCCN(C(=O)Nc1ccc(Cl)c(Cl)c1)C1CCCCC1 | 1.35% |
| COCC(=O)N(C)C[C@H]1Oc2cc(Br)ccc2S(=O)(=O)N([C@H](C)CO)C[C@H]1C | 1.77% |
| CCc1ccccc1NC(=O)CN1CCN(C(=O)c2cc(C3CC3)nn2-c2ccccc2)CC1 | -0.77% |
| CCC(=O)Nc1ccc2nn(-c3ccc(F)cc3)nc2c1 | 1.93% |
| Cc1ccc(C(=O)N[C@H](C(=O)N2CCN(c3ncccn3)CC2)C(C)C)cc1 | 1.36% |
| CN(C)/C=C(/C(=O)c1ccc(F)cc1)S(=O)(=O)c1ccc(F)cc1 | 7.15% (active) |
